PubChem BioAssay (NCI)
About 83,000 compounds went through this panel and 20% of them were active in at least one assay; those are over-represented in the sample as a whole.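 96-well plates, one dose, 48 hours. Percent growth reported; active if below 10.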 The source made the active and inactive calls.

Each molecule was assayed on MDA-MB-468 breast (assay: NCI-60 one-dose screen, 48 h (100 = growth as untreated, 0 = no growth, -100 = all killed)). Settings: 0.005 µM.
Description: Growth inhibition of the MDA-MB-468 human Breast tumor cell line is measured as a screen for anti-cancer activity. Cells are grown in 96 well plates and exposed to the test compound for 48 hours. Compounds are tested at a single concentration, which is 10^-5 M for most compounds. The reported endpoint is percent growth (GI% or GIPRCNT), where numbers from 0 - 100% represent growth inhibition, and numbers from -100% - 0 represent cell death. For example, a value of 40 represents 60% growth inhibition. A value of 0 means no net growth occurred over the course of the experiment. A value of -40 indicates 40% of cells at the beginning of the experiment died by the end of the experiment. A value of -100 means all cells are dead at the end of the experiment.
NCI-60 Human Tumor Cell Lines Screen was performed using the standard one-dose NCI protocol, which is described in more detail at https://dtp.cancer.gov/discovery_development/nci-60/default.htm.
Compounds with GIPRCNT values below 10 were considered active. Activity score was based on GIPRCNT using the following formula: […]
Score is 0 for GIPRCNT values of 100 or above, 50 for GIPRCNT values of 0, and 100 for GIPRCNT values of -100.
CN(C)CCNc1ncc(F)c(-c2cnc3cc(-c4cnn(C)c4)ccn23)n1 was tested, and the growth was 103% (inactive).

Same assay, conditions: 10 µM unless noted
CCCCCCCCCCCC[n+]1ccc(CCCCCCCCC)cc1 was tested, and the growth was -53.8% (active). In the case of Fc1ccc(C2CC(c3cccc(Nc4ccncc4)c3)=NN2c2cc(Cl)cc(Cl)c2)cc1 (stereo not given), the growth is reported as 37.6% (inactive). With O=C(c1ccccc1)C(Br)C(Br)c1ccccc1 (stereo not given) the growth was 72.3% (inactive). Clc1ccc(Nc2ncc(Cc3cccc(Cl)c3Cl)s2)cc1 was tested, and the growth was 99.4% (inactive). With CNC(=O)c1cc(Oc2cccc3nc(NC(=O)Nc4cc(C(F)(F)F)ccc4Cl)ccc23)ccn1 the growth was 111% (inactive). CCN(CC)CCOc1ccc(C(=O)/C=C\c2ccc(Cl)cc2Cl)cc1 was tested, and the growth was 39.8% (inactive). With Cc1ccc(S(=O)(=O)Oc2ccc(NC(=O)c3ccc(Cl)cc3)cc2)cc1 the growth was 95.2% (inactive). In the case of COc1ccc2[nH]cc(-c3nc(-c4c[nH]c5c(Cl)nccc45)cs3)c2c1, the growth is reported as 34.1% (inactive). For CC(C)Oc1nc2c(c(=O)n(C)c(=O)n2C)n1C, the growth was 109% (inactive). CN(C)CC(C)(C)C(=O)/C=C/c1ccccc1 was tested, and the growth was -49% [25 µM] (active). For O=C1C=C(O)C(=O)C(CC2=C(O)C(=O)C=C(O)C2=O)=C1O, the growth was 98.7% (inactive). For O=C(OCC1OC(n2cc(C(F)(F)F)c(=O)[nH]c2=O)CC1OC(=O)c1ccc([N+](=O)[O-])cc1)c1ccc([N+](=O)[O-])cc1 (stereo not given), the growth was 85.3% (inactive). For C=CCn1c(SCC(=O)Nc2ccc(C(=O)/C=C/c3cc(OC)c(OC)c(OC)c3)cc2)nnc1-c1c[nH]c2ccccc12, the growth was 37% (inactive). In the case of CCCC(=O)CC(C)=O.CCCC(=O)CC(C)=O.[Cu], the growth is reported as 107% (inactive). With CN(C)CCC(=O)Nc1ccc(-n2cc(-c3cccc(NC(=S)Nc4cccc(-c5cn(-c6ccc(NC(=O)CCN(C)C)cc6)nn5)c4)c3)nn2)cc1 the growth was -9.56% (active). In the case of CSc1nc2ncnc(SC)c2[nH]1, the growth is reported as 106% (inactive). Cc1ccc(S(=O)(=O)Oc2ccc3c4c(c(=O)oc3c2)CCCCC4)cc1 was tested, and the growth was 35.5% (inactive). CCCN=C1NC(=O)/C(=C/c2nc(-c3ccc(OC)cc3)n3ccccc23)S1 was tested, and the growth was 101% (inactive). For Oc1ccc(Cc2ccccc2Cl)c(O)c1, the growth was 98.4% (inactive). In the case of Clc1ccc2c(c1)C(Br)c1cc(Cl)cc(Cl)c1-2 (stereo not given), the growth is reported as 96.7% (inactive). CC1(C)OC(=O)C(c2ccsc2)C(=O)O1 was tested, and the growth was 114% (inactive). With CCCCCCCCCCCC[n+]1ccccc1 (tested in a mixture with another compound) the growth was -37.6% (active). O=C(Cc1ccc([N+](=O)[O-])cc1)Oc1ccccc1 was tested, and the growth was 113% (inactive). In the case of CC[C@@H](CO)Nc1ccc2ncc(C#Cc3cncc(C(=O)Nc4ccc(CN5CCN(C)CC5)c(C(F)(F)F)c4)c3)n2n1, the growth is reported as -68.4% (active). For COc1ccc(-c2nc3cccc(O)c3c(=O)n2Cc2ccccc2)cc1COc1ccc(NC(C)=O)cc1, the growth was 71.9% [3 µM] (inactive). COc1ccc(C(O)(c2ccccc2)C(C(=O)O)c2ccccc2)cc1 (stereo not given) was tested, and the growth was 110% (inactive). With CCN(CC)S(=O)(=O)c1cccc(-c2ccc3c(NC(=O)C4CC4)n[nH]c3c2)c1 the growth was 6.55% [6.25 µM] (active). COc1cccc(CNc2cccc3cn[nH]c23)c1O was tested, and the growth was 80.6% (inactive). For COc1ccc(C/C(C)=C(\c2ccc(O)cc2)c2ccc(OCCN3CCCC3)cc2)cc1, the growth was 124% (inactive). For Cc1ccc(F)cc1NC(=O)c1cc(Cl)ccc1Nc1ccccc1, the growth was 61.8% (inactive). With CN(Cc1ccccc1)c1nc(Cl)c(C2CC(c3ccc(F)cc3)=NN2C=O)s1 (stereo not given) the growth was 77.5% (inactive). With C[C@]12CC[C@H]3[C@@H](CC=C4C[C@@H](O)CC[C@@]43C)[C@@H]1CC[C@@H]2[C@](C)(O)CCc1cccnc1 the growth was 25.3% (inactive). With CSc1nc(N)c2[nH]c(-c3cc4ccccc4[nH]c3=O)nc2n1 the growth was 1.87% (active). CN1C(=O)/C(=C/C=C/c2ccco2)SC1=S was tested, and the growth was 5.83% (active). [Cl][Ru].c1ccc(-c2cc(-c3ccccn3)nc(-c3ccccn3)c2)cc1.c1ccc(-c2ccnc3c2ccc2c(-c4ccccc4)ccnc23)cc1 was tested, and the growth was -66.3% (active). In the case of COc1ccc(S(=O)(=O)n2cc(C=O)c3ccccc32)c(OC)c1, the growth is reported as 84.7% (inactive). For O=C1NC(=Nc2ccc(S(=O)(=O)Nc3nccs3)cc2)S/C1=C\c1coc2ccccc2c1=O, the growth was 99.9% (inactive). In the case of Cc1cccc(CO)c1, the growth is reported as 107% (inactive).

Same assay, conditions: 30 µM
For CN(C)CCNc1ncc(F)c(-c2cnc3cc(-c4cnn(C)c4)ccn23)n1, the growth was 84.5% (inactive).
